Data on three compounds can be found in PubChem BioAssay (EPA / NIEHS).

Holding throughout (conditions): mRNA level, 48 h; actives raise or lower the signal
Read-out in test [1]: MicroRNA 122 (MIR122), gene 406906
The test can be described thus: LTEA_HepaRG_MIR122: Life Technologies and Expression Analysis (LTEA) Assay for MicroRNA 122 (MIR122) using HepaRG (AID 2283516). Note: the transcript read is the microRNA miR-122. The method, boiled down:
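HepaRG, 48 h exposure, 8-pt half-log from 100 uM, 0.5% DMSO; TaqMan qRT-PCR; bidirectional fit vs DMSO.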

Read-out in test [2]: matrix metalloproteinase-10 (MMP10), MMP10 (gene 4319)
The test can be described thus: LTEA_HepaRG_MMP10: Life Technologies and Expression Analysis (LTEA) Assay for matrix metalloproteinase-10 (MMP10) using HepaRG (AID 2283517). In outline: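 HepaRG, collagen I, ~100,000 cells/well; serum-free induction medium; 48 h exposure, duplicate, 8-pt half-log to 100 uM, 0.5% DMSO. Readout: TaqMan qRT-PCR, normalized to ACTB/GAPDH/POLR2A; bidirectional fit vs DMSO.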

Read-out in the next test: MYC, MYC (gene 4609)
The test can be described thus: LTEA_HepaRG_MYC: Life Technologies and Expression Analysis (LTEA) Assay for MYC using HepaRG (AID 2283518). In outline:
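Differentiated human HepaRG cells, plated 48 h then switched to serum-free induction medium, were exposed in duplicate for 48 h to 8-point half-log series up to 100 uM in 0.5% DMSO. MYC mRNA measured by qRT-PCR, normalized to ACTB/GAPDH/POLR2A.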

Read-out in test [3]: matrix metalloproteinase-3 (MMP3), MMP3 (gene 4314)
The test can be described thus: LTEA_HepaRG_MMP3: Life Technologies and Expression Analysis (LTEA) Assay for matrix metalloproteinase-3 (MMP3) using HepaRG (AID 2283519). The method, boiled down: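 Differentiated human HepaRG cells, plated 48 h on collagen I, were exposed in duplicate for 48 h in serum-free induction medium to eight half-log concentrations up to 100 uM in 0.5% DMSO. MMP3 mRNA was quantified by TaqMan qRT-PCR, normalised to ACTB, GAPDH and POLR2A.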

Read-out in test [4]: Paternally Expressed 10 (PEG10), PEG10 (gene 23089)
The test can be described thus: LTEA_HepaRG_PEG10: Life Technologies and Expression Analysis (LTEA) Assay for Paternally Expressed 10 (PEG10) using HepaRG (AID 2283520).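 For AC50: PEG10 transcript by qRT-PCR normalised to ACTB GAPDH and POLR2A.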 In outline: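 Chemicals tested on HepaRG cells for 48 h, highest concentration 100 uM. PEG10 expression assessed by qRT-PCR relative to DMSO control.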

Read-out in test [5]: Protein phosphatase 2A (PPP2R4), PTPA (gene 5524)
The test can be described thus: LTEA_HepaRG_PPP2R4: Life Technologies and Expression Analysis (LTEA) Assay for Protein phosphatase 2A (PPP2R4) using HepaRG (AID 2283522). In outline: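 Gene-expression endpoint in HepaRG hepatic cells: 48 h treatment across eight half-log concentrations up to 100 uM in 0.5% DMSO. PPP2R4 mRNA by qRT-PCR, normalized to three endogenous control genes.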

Read-out in test [6]: Phosphatase and tensin (PTEN), PTEN (gene 5728)
The test can be described thus: LTEA_HepaRG_PTEN: Life Technologies and Expression Analysis (LTEA) Assay for Phosphatase and tensin (PTEN) using HepaRG (AID 2283523). In outline: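 Differentiated human HepaRG cells, plated 48 h then switched to serum-free induction medium, were exposed in duplicate for 48 h to eight half-log concentrations up to 100 uM in 0.5% DMSO. PTEN mRNA measured by TaqMan qRT-PCR, normalized to ACTB/GAPDH/POLR2A, bidirectional fit versus DMSO.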

Read-out in test [7]: solute carrier (SLC22A1), SLC22A1 (gene 6580)
The test can be described thus: LTEA_HepaRG_SLC22A1: Life Technologies and Expression Analysis (LTEA) Assay for solute carrier (SLC22A1) using HepaRG (AID 2283524). In outline: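 Human HepaRG cells were plated 48 h, switched to serum-free induction medium, then exposed in duplicate for 48 h to 8-point half-log series from 100 uM in 0.5% DMSO. SLC22A1 mRNA measured by qRT-PCR, normalized to ACTB/GAPDH/POLR2A, fitted bidirectionally versus DMSO.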

Read-out in test [8]: Pyruvate Dehydrogenase Kinase 4 (PDK4), PDK4 (gene 5166)
The test can be described thus: LTEA_HepaRG_PDK4: Life Technologies and Expression Analysis (LTEA) Assay for Pyruvate Dehydrogenase Kinase 4 (PDK4) using HepaRG (AID 2283525). The method, boiled down:
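Differentiated human HepaRG cells, pre-cultured 48 h, were exposed in duplicate for 48 h in serum-free induction medium to eight half-log concentrations up to 100 uM in 0.5% DMSO. PDK4 mRNA was quantified by qRT-PCR, normalized to ACTB, GAPDH and POLR2A, bidirectional fitting versus DMSO.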

Read-out in test [9]: NAD(P)H dehydrogenase [quinone] 1 (NQO1), NQO1 (gene 1728)
The test can be described thus: LTEA_HepaRG_NQO1: Life Technologies and Expression Analysis (LTEA) Assay for NAD(P)H dehydrogenase [quinone] 1 (NQO1) using HepaRG (AID 2283526). In outline: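 Human HepaRG hepatic cells received chemicals for 48 h in serum-free induction medium with 0.5% DMSO, up to 100 uM. Expression was assessed by TaqMan qRT-PCR against housekeeping controls and fitted bidirectionally against DMSO.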

Read-out in test [10]: Nuclear factor erythroid 2-related factor 2 (Homo sapiens) (UniProt Q16236)
The test can be described thus: LTEA_HepaRG_NFE2L2: Life Technologies and Expression Analysis (LTEA) Assay for Nuclear factor erythroid 2-related factor 2 (NFE2L2) Transcription Factor using HepaRG (AID 2283527).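 For outcome: TaqMan qRT-PCR transcript level normalised to ACTB GAPDH and POLR2A housekeeping genes.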 In outline:
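Differentiated human HepaRG cells in serum-free induction medium were exposed for 48 h to eight concentrations (top 100 uM, half-log dilutions, 0.5% DMSO), in duplicate. NFE2L2 mRNA was quantified by TaqMan qRT-PCR, normalized to ACTB, GAPDH and POLR2A, with bidirectional fitting versus DMSO.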

Read-out in test [11]: succinate dehydrogenase complex iron sulfur subunit B (SDHB), SDHB (gene 6390)
The test can be described thus: LTEA_HepaRG_SDHB: Life Technologies and Expression Analysis (LTEA) Assay for succinate dehydrogenase complex iron sulfur subunit B (SDHB) using HepaRG (AID 2283528). The method, boiled down: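 HepaRG, 48 h exposure, 8-pt half-log series from 100 uM in 0.5% DMSO, duplicates. Readout: SDHB mRNA by Fluidigm qRT-PCR vs housekeeping genes; bidirectional fit relative to DMSO.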

Read-out in test [12]: Signal transducer and activator of transcription 3 (Homo sapiens) (UniProt P40763)
The test can be described thus: LTEA_HepaRG_STAT3: Life Technologies and Expression Analysis (LTEA) Assay for Signal transducer and activator of transcription (STAT3) using HepaRG (AID 2283529). The method, boiled down:
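Differentiated human HepaRG cells in serum-free induction medium were exposed in duplicate for 48 h to eight half-log concentrations up to 100 uM in 0.5% DMSO. STAT3 mRNA was quantified by TaqMan qRT-PCR, normalized to ACTB, GAPDH and POLR2A, and fitted bidirectionally against DMSO.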

Read-out in test [13]: solute carrier (SLCO1B1), SLCO1B1 (gene 10599)
The test can be described thus: LTEA_HepaRG_SLCO1B1: Life Technologies and Expression Analysis (LTEA) Assay for solute carrier (SLCO1B1) using HepaRG (AID 2283530). The method, boiled down:
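Differentiated human HepaRG cells, plated 48 h, switched to serum-free induction medium and exposed in duplicate for 48 h to 8 half-log concentrations (top 100 uM) in 0.5% DMSO. SLCO1B1 mRNA by TaqMan qRT-PCR, normalized to ACTB/GAPDH/POLR2A.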

Read-out in test [14]: sulfotransferase 2A1 (SULT2A1), SULT2A1 (gene 6822)
The test can be described thus: LTEA_HepaRG_SULT2A1: Life Technologies and Expression Analysis (LTEA) Assay for sulfotransferase 2A1 (SULT2A1) using HepaRG (AID 2283531). In outline:
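Differentiated human HepaRG cells in serum-free induction medium were exposed for 48 h to eight half-log concentrations (top 100 uM, 0.5% DMSO). SULT2A1 mRNA was measured by qRT-PCR, normalized to ACTB, GAPDH and POLR2A, and fitted bidirectionally against DMSO.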

Read-out in test [15]: Transforming Growth Factor (TGFA), TGFA (gene 7039)
The test can be described thus: LTEA_HepaRG_TGFA: Life Technologies and Expression Analysis (LTEA) Assay for Transforming Growth Factor (TGFA) using HepaRG (AID 2283532). In outline:
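Differentiated human HepaRG cells, plated 48 h then switched to serum-free induction medium, were exposed in duplicate for 48 h to 8-point half-log series from 100 uM in 0.5% DMSO. TGFA mRNA measured by qRT-PCR, normalized to ACTB/GAPDH/POLR2A, bidirectional fit versus DMSO.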

Read-out in test [16]: Transforming Growth Factor (TGFB1), TGFB1 (gene 7040)
The test can be described thus: LTEA_HepaRG_TGFB1: Life Technologies and Expression Analysis (LTEA) Assay for Transforming Growth Factor (TGFB1) Transporter using HepaRG (AID 2283533). The method, boiled down:
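Differentiated human HepaRG cells in serum-free induction medium were exposed in duplicate for 48 h to eight concentrations (top 100 uM, half-log steps, 0.5% DMSO). TGFB1 mRNA was quantified by qRT-PCR, normalized to ACTB, GAPDH, POLR2A, and fitted bidirectionally against DMSO.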

Read-out in another test: TIMP1, TIMP1 (gene 7076)
The test can be described thus: LTEA_HepaRG_TIMP1: Life Technologies and Expression Analysis (LTEA) Assay for TIMP1 using HepaRG (AID 2283534).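 Note: TaqMan qRT-PCR signal normalized to ACTB GAPDH and POLR2A housekeeping genes.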 The method, boiled down:
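Differentiated human HepaRG cells in serum-free induction medium were exposed 48 h to chemicals (8 half-log concentrations, top 100 uM, 0.5% DMSO). TIMP1 mRNA was quantified by TaqMan qRT-PCR, normalized to ACTB/GAPDH/POLR2A; bidirectional fit versus DMSO.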

Read-out in test [17]: Tumor necrosis factor receptor 1 (TNFRSF1A), TNFRSF1A (gene 7132)
The test can be described thus: LTEA_HepaRG_TNFRSF1A: Life Technologies and Expression Analysis (LTEA) Assay for Tumor necrosis factor receptor 1 (TNFRSF1A) using HepaRG (AID 2283535). The method, boiled down: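 Differentiated human HepaRG cells were exposed in duplicate for 48 h in serum-free induction medium to eight concentrations (top 100 uM, half-log steps, 0.5% DMSO). TNFRSF1A mRNA was quantified by qRT-PCR, normalized to ACTB, GAPDH and POLR2A, then fitted bidirectionally against DMSO.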

Read-out in test [18]: Nuclear factor NF-kappa-B p105 subunit (Homo sapiens) (UniProt P19838)
The test can be described thus: LTEA_HepaRG_NFKB1: Life Technologies and Expression Analysis (LTEA) Assay for Nuclear Factor Kappa B Subunit 1 (NFKB1) using HepaRG (AID 2283521).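 Note: TaqMan qRT-PCR transcript normalised to ACTB GAPDH and POLR2A housekeeping genes.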 In outline: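 Differentiated human HepaRG cells were exposed for 48 h in serum-free induction medium to eight concentrations (top 100 uM, half-log steps, 0.5% DMSO), in duplicate. NFKB1 mRNA was measured by TaqMan qRT-PCR, normalized to ACTB/GAPDH/POLR2A, and fitted bidirectionally against DMSO.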

Calls of active or inactive are those of the source. Rule for the calls: active = hit-call score of the fitted dose curve at least 0.9, where 1 is the maximum; inactive = score below 0.9.

Chain of Signal transducer and activator of transcription 3 (Homo sapiens) (P40763 whole entry, looked up): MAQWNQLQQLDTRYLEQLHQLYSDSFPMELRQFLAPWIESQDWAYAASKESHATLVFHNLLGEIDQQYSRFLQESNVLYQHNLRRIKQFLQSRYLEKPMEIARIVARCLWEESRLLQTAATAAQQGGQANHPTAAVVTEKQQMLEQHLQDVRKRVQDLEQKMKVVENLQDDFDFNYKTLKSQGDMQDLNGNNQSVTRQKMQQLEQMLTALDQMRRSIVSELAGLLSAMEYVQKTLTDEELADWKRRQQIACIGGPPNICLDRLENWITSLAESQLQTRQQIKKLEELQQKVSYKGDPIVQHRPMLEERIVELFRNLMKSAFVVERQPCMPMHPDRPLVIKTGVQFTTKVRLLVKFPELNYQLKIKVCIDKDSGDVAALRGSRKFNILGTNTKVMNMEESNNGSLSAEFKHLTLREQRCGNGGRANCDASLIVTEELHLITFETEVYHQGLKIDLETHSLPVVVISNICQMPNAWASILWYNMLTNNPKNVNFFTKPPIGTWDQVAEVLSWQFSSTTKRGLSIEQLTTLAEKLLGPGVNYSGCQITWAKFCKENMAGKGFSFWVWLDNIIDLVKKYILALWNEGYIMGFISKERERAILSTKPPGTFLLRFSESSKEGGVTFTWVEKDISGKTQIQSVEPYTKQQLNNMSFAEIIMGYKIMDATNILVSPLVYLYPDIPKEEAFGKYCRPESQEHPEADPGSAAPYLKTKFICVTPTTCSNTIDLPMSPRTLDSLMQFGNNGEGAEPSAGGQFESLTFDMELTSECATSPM
Chain of Nuclear factor erythroid 2-related factor 2 (Homo sapiens) (Q16236 whole entry, looked up): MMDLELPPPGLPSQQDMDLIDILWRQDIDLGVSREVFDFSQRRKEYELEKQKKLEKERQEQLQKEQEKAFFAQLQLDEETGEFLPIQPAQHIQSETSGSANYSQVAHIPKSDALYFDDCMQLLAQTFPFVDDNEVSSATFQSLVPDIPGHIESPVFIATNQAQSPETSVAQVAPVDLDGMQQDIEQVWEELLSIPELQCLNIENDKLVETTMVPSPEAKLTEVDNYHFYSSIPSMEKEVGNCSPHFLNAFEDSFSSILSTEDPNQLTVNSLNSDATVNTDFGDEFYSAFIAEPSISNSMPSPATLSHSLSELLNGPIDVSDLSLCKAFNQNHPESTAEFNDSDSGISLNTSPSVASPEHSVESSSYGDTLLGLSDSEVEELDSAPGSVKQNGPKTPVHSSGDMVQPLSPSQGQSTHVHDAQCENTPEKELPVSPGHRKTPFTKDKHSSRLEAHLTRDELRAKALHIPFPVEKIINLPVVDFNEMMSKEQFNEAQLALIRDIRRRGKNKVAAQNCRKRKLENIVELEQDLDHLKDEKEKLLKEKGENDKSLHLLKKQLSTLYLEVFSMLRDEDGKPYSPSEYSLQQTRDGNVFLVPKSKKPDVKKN
Chain of Nuclear factor NF-kappa-B p105 subunit (Homo sapiens) (P19838 whole entry, looked up): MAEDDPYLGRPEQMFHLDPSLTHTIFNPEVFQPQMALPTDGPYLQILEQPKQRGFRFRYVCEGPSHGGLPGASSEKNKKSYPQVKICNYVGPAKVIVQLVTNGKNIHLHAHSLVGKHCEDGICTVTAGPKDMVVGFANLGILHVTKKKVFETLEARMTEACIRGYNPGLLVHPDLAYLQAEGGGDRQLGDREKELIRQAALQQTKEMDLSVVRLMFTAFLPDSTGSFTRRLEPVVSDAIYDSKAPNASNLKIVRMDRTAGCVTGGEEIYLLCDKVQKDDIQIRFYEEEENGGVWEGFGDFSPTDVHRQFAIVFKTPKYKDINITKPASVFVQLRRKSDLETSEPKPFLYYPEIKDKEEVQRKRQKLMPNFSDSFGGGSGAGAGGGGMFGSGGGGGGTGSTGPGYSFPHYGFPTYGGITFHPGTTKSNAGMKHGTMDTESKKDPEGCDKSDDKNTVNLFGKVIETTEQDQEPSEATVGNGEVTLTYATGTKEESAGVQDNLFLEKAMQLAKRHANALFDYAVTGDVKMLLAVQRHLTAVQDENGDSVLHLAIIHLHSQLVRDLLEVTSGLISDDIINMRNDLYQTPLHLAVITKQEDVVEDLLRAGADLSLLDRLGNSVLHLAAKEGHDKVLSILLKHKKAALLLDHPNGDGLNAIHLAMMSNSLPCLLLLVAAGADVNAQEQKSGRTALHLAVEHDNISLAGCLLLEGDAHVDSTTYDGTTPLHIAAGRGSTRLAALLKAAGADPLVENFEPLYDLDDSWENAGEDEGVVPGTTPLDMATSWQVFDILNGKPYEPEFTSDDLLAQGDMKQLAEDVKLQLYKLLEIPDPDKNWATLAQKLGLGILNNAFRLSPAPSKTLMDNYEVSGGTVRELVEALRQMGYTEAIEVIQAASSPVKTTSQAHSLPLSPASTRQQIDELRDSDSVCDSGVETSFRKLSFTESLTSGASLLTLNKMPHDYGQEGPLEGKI

Take `CCN(CC)C(=O)C(C)Oc1cccc2ccccc12` (centres undefined): the concentration at half-maximal activity (AC50) in test [1] was 81.1 µM (active); in test [3], 76.2 µM (active); in test [4], 76.5 µM (active); in test [7], 70.1 µM (active). For the same compound, the outcome in [2] was “inactive”; with MYC, MYC (gene 4609), “inactive”; in test [5], “inactive”; in test [6], “inactive”; in [8], “inactive”; in test [9] it was “inactive”. Also, the outcome in test [10], in test [11], in test [12], in [13], in test [14] and in test [15] was inactive. The outcome was “inactive” in test [16]; “inactive” in the test with TIMP1, TIMP1 (gene 7076); “inactive” in test [17].

For `CCCCC(O)(Cn1cncn1)c1ccc(Cl)cc1Cl` (centres undefined), the AC50 in test [1] is 77 µM (active); in test [2] it was 67.4 µM (active); with MYC, MYC (gene 4609) it was 74.7 µM (active); in [3], 92.3 µM (active); in test [4] it was 50 µM (active); in [8] it was 78.8 µM (active). Also, the half-maximal activity concentration (AC50) was 50 µM (active) in test [9]; 50 µM (active) in test [10]; 85.9 µM (active) in test [12]; 76.6 µM (active) in [13]; 76.3 µM (active) in test [14]; 71.8 µM (active) in [15]. Besides, in test [16], the AC50 was 61.2 µM (active). Also, the outcome in test [18] was “inactive”; in test [5], “inactive”; in test [6], “inactive”; with TIMP1, TIMP1 (gene 7076) it was “inactive”; in test [17], “inactive”.

Take `COCC(C)N(C(=O)CCl)c1c(C)csc1C` (centres undefined): the outcome is “inactive” in [1]; “inactive” in test [2]; “inactive” with MYC, MYC (gene 4609); “inactive” in [3]; “inactive” in test [4]; “inactive” in test [5]. Moreover, the compound was classed as inactive in test [6], in test [8], in test [9], in test [10], in test [12] and in test [13]. The outcome is “inactive” in test [14]; “inactive” in test [15]; “inactive” in test [16]; “inactive” with TIMP1, TIMP1 (gene 7076); “inactive” in [17].
